Several values for one entry are separate records, joined by “and”; a condition that tells them apart may be missing. Equal entries are not always repeated. More than one record can exist for a structure, and the calls need not agree. Activity calls are given as the source filed them. Unless noted, no rule for the calls is given here.
Key:
[1] = kinase inhibitors against Plasmodium liver-stage infection, cell-based, known kinase inhibitor set, luminescence, hepatoma host viability (AID 624392); conditions: Plasmodium liver stage in hepatoma cells, luciferase luminescence, concentration not given here; liver cell % of control: measured here: host liver cell viability; parasite % of control: stronger effect = lower value;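 also: infected cells incubated roughly two days before readout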
[2] = modulators of glucocorticoid suppression of NF-kB, cell-based, luciferase, IL-1B stimulus, dexamethasone (AID 624486); conditions: NF-kB luciferase reporter, IL-1B + dexamethasone, luminescence; percent of negative control (+Dex): actives lie on both sides, concentration not given here; z-score: measured here: IL-1B alone, no Dex;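 as to percent of negative control (+Dex): 100% = mean signal of vehicle control wells on the plate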
[3] = kinase inhibitors altering Pseudomonas killing of worms, whole organism (AID 651566);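 also: tested at 14 µM; sign flipped so higher z means a lower ratio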; conditions: C. elegans killed by P. aeruginosa, survival ratio
[4] = activators of macrophage pro-inflammatory response, cell-based, murine, luminescence (AID 652131); conditions: murine macrophage pro-inflammatory reporter, stronger effect = higher value
[5] = target: Cellular tumor antigen p53 (Homo sapiens) (UniProt P04637); test: kinase inhibitors altering GFP-p53 stability in HPV16-positive cells, imaging, known kinase inhibitor set, EGFP/DsRed ratio (AID 1053116); conditions: stronger effect = higher value; EGFP object count: measured here: GFP-p53 positive objects count;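 also: cells exposed to compounds for 24 h at 37 °C before reading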
Chain of Cellular tumor antigen p53 (Homo sapiens) (P04637 whole entry, looked up): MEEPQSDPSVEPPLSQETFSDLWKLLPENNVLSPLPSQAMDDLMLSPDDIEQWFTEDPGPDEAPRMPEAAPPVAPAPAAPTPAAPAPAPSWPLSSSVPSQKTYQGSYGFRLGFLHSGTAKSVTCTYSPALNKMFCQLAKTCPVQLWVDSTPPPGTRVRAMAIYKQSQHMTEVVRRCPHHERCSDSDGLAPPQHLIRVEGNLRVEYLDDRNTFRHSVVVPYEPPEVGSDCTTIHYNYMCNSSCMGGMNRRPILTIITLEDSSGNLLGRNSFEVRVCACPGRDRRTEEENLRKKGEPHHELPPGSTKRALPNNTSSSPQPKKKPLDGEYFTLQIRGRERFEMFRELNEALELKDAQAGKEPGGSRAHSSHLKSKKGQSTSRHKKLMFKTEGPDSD

[6] = IRF3 reporter activation in THP-1 macrophages, cell-based, PMA-stimulated THP-1, luminescence (AID 1053176); conditions: PMA-differentiated THP-1, IRF3 reporter luminescence; stronger effect = higher value
[7] = survival rescue of mitochondrial mutant cells in low glucose, primary screen, MELAS cybrids, Rieske KO mouse fibroblasts, CellTiter-Glo (AID 1508586;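 active = mean z-score across replicates of 1.96 or higher in either the MELAS or the Rieske mutant cell line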;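 also: z relative to plate mean and SD of compound and empty wells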)
[8] = MELAS cybrid survival, CellTiter-Glo 48 h, stronger effect = higher value
[9] = Rieske KO mouse fibroblast survival, CellTiter-Glo 72 h

| Compound | liver cell % of control [1] | parasite % of control [1] | percent of negative control (+Dex) [2] | z-score [2] | z-score [3] | z-score [4] | EGFP object count [5] | EGFP/DsRed ratio [5] | fraction signal [6] | z-score [7, 8] | z-score [7, 9] |
| --- | --- | --- | --- | --- | --- | --- | --- | --- | --- | --- | --- |
| CCn1c(-c2nonc2N)nc2c(C#CCN)ncc(OCCCN)c21 | 63.5% | 112% (inactive) | 85% (inactive) | -0.55 | -0.71 (inactive) | 3.14 (inactive) | 6 | 0.152 (inactive) | -0.008 (inactive) | -0.193 (inactive) | -0.317 |
| CCn1c(-c2nonc2N)nc2c(C#CC(C)(C)O)nc(OCCNC)cc21 | 78.2% | 239% (inactive) | 83.5% (inactive) | -0.295 | 1.3 (inactive) | -0.135 (inactive) | 10.5 | 0.224 (inactive) | -0.006 (inactive) | -0.95 (inactive) | -0.363 |
| Nc1nc(-c2cccc(Cl)c2)c(-c2ccc3ncccc3n2)s1 | 156% | 115% (inactive) | 103% (inactive) | 0.42 | -1.02 (inactive) | -0.477 (inactive) | 2.5 | 0.0471 (inactive) | -0.0045 (inactive) | 0.115 (inactive) | -0.0691 |
| N#Cc1cccc(Nc2ncc(-c3ccccc3)o2)c1 | 108% | 125% (inactive) | 241% (active) | 19.8 | -0.175 (inactive) | 4.37 (inactive) | 6 | 0.11 (inactive) | -0.004 (inactive) | 1.35 (inactive) | 0.0963 |
| O=C1Nc2ccc(-c3cccnc3)cc2/C1=C\c1cc(Br)c(O)c(Br)c1 | 174% | 13.3% (inactive) | 102% (inactive) | -0.125 | 0.98 (inactive) | 0.575 (inactive) | 1.5 | 0.0182 (inactive) | -0.0065 (inactive) | -0.192 (inactive) | -0.185 |
| COc1cccc(COc2cc(-n3cnc4ccccc43)sc2C(N)=O)c1 | 95% | 99.6% (inactive) | 87% (inactive) | -0.845 | 1.31 (inactive) | -0.593 (inactive) | 4 | 0.0452 (inactive) | -0.006 (inactive) | -0.15 (inactive) | 0.0931 |
| CC1(C)CC(n2cnc(-c3ccc(F)cc3)c2-c2ccnc(N)n2)CC(C)(C)N1 | 79.9% | 131% (inactive) | 110% (inactive) | 1.77 | 0.485 (inactive) | 1.82 (inactive) | 4 | 0.0677 (inactive) | 0.0175 (inactive) | -0.417 (inactive) | 0.00971 |
| CCn1c(-c2nonc2N)nc2c(C#CC(C)(C)O)nc(CN3CCCC3)cc21 | 107% | 162% (inactive) | 85.5% (inactive) | -0.04 | -0.175 (inactive) | 0.541 (inactive) | 4 | 0.0701 (inactive) | 0.0045 (inactive) | -0.869 (inactive) | 0.697 |
| C#Cc1cccc(Nc2ncnc3ccc(OCCCCNCCS(C)(=O)=O)cc23)c1 | 80.2% | 197% (inactive) | 70.5% (inactive) | -1.95 | 0.035 (inactive) | -0.695 (inactive) | 4 | 0.148 (inactive) | 0.0175 (inactive) | -0.125 (inactive) | -0.333 |
| CN1CCC(C(=O)Nc2n[nH]c3nc(-c4ccc(O)cc4)c(Br)cc23)CC1 | 51.2% and 53.8% | 292% (inactive) and 294% (inactive) | 108% (inactive) and 100% (inactive) | -0.82 and -0.48 | 0.21 (inactive) and -0.175 (inactive) | -0.483 (inactive) and -0.641 (inactive) | 2.5 and 3 | 0.0956 (inactive) and 0.0438 (inactive) | 0.0155 (inactive) and 0.0035 (inactive) | -0.719 (inactive) and 2.2 (active) | -0.17 and -0.0758 |
| NS(=O)(=O)c1cccc(NC2CC(c3ccc(F)cc3)NN2)c1 (stereo not drawn) | 86.1% | 117% (inactive) | 92.5% (inactive) | 0.55 | 0.39 (inactive) | 4.5 (inactive) | 7.5 | 0.474 (inactive) | -0.0055 (inactive) | 1.38 (inactive) | -0.322 |
| CN1CCN(CCCNc2nc3ccc(Oc4ccc(NC(=O)Nc5cc(C(F)(F)F)ccc5F)cc4)cc3[nH]2)CC1 | 95.2% | 94.4% (inactive) | 97.5% (inactive) | 0.025 | -0.94 (inactive) | 1.21 (inactive) | 3.5 | 0.103 (inactive) | -0.0045 (inactive) | -0.0444 (inactive) | -0.286 |
| CCc1ccc(Oc2nccc(-c3c(-c4ccc(F)cc4)ncn3C3CCNCC3)n2)cc1 | 78.5% | 140% (inactive) | 104% (inactive) | 0.41 | 0.125 (inactive) | -0.495 (inactive) | 4.5 | 0.0563 (inactive) | -0.0095 (inactive) | -0.158 (inactive) | -0.111 |
| COC(=O)Nc1nc2ccc(Oc3cccc(NC(=O)Nc4cc(C(F)(F)F)ccc4F)c3)cc2[nH]1 | 103% | 148% (inactive) | 104% (inactive) | 2.25 | 1.03 (inactive) | 4.52 (inactive) | 4 | 0.18 (inactive) | -0.0045 (inactive) | -0.76 (inactive) | 0.691 |
| CCOc1ccc2c(-c3ccnc(Nc4cc(OC)cc(C(F)(F)F)c4)n3)cnn2n1 | 65.9% | 254% (inactive) | 86.5% (inactive) | 1.62 | -0.445 (inactive) | 0.258 (inactive) | 6 | 0.102 (inactive) | -0.001 (inactive) | 0.655 (inactive) | -0.17 |
| COc1cccc(-n2cnc3c(N/N=C/c4ccncc4)ncnc32)c1 | 88.9% | 105% (inactive) | 104% (inactive) | 0.5 | -1.34 (inactive) | -0.055 (inactive) | 1.5 | 0.0324 (inactive) | 0.0015 (inactive) | 2.14 (active) | 0.0192 |
| COc1ccc(-c2ccc3c(NC(=O)C4CC4)n[nH]c3n2)cc1 | 119% | 77.2% (inactive) | 130% (inactive) | 2.11 | 0.15 (inactive) | 2.53 (inactive) | 6 | 0.0694 (inactive) | 0.0035 (inactive) | 1.36 (inactive) | 0.0157 |
| CCN(CC)S(=O)(=O)c1ccc(OC)c(Nc2ncc(-c3ccccc3)o2)c1 | 168% | 80% (inactive) | 91% (inactive) | 0.485 | -0.36 (inactive) | -0.177 (inactive) | 3 | 0.245 (inactive) | -0.012 (inactive) | -0.446 (inactive) | -0.197 |
| Nc1nc(-c2ccccn2)c(-c2ccc3ncccc3n2)s1 | 94.7% | 101% (inactive) | 81.5% (inactive) | -0.74 | 0.265 (inactive) | 4.39 (inactive) | 4 | 0.114 (inactive) | -0.01 (inactive) | -0.0333 (inactive) | -0.22 |
| CC(=O)NCc1cccc(C#Cc2cncnc2Nc2ccc(OCc3cccc(F)c3)c(Cl)c2)c1 | 86.2% | 90.8% (inactive) | 77% (inactive) | -1.32 | 0.19 (inactive) | -0.99 (inactive) | 5.5 | 0.157 (inactive) | 0.004 (inactive) | 0.0992 (inactive) | -0.0459 |
| COc1cccc(-n2ncc3c(N/N=C/c4ccc(F)cc4)ncnc32)c1 | 104% | 96.2% (inactive) | 93.5% (inactive) | 0.76 | -1.12 (inactive) | -0.343 (inactive) | 9 | 0.197 (inactive) | -0.0025 (inactive) | 1.48 (inactive) | -0.0554 |
| CCOc1ccc2c(-c3ccnc(Nc4cccc(C(F)(F)F)c4)n3)cnn2n1 | 69.9% | 174% (inactive) | 78% (inactive) | 0 | 0.335 (inactive) | -0.613 (inactive) | 10 | 0.229 (inactive) | 0.0035 (inactive) | -0.0749 (inactive) | -0.0737 |
| CCCN1CCCC(c2ccc(Nc3nc(Nc4cc(F)ccc4C(N)=O)c4cc[nH]c4n3)c(OC)c2)C1 (stereo not drawn) | 71% | 101% (inactive) | 73.5% (inactive) | -2.44 | 1.62 (inactive) | -0.56 (inactive) | 50.5 | 0.576 (inactive) | -0.003 (inactive) | -0.991 | 4.23 |
| C[C@@H](Oc1cc(-n2cnc3ccc(OCC4CCN(C)CC4)cc32)sc1C(N)=O)c1ccccc1C(F)(F)F | 80.7% | 130% (inactive) | 98.5% (inactive) | -0.76 | -1.17 (inactive) | -2 (inactive) | 12 | 0.346 (inactive) | -0.0025 (inactive) | 0.571 (inactive) | 0.279 |
| Fc1cccc(COc2ccc(Nc3ncnc4sc(-c5ccco5)cc34)cc2Cl)c1 | 85.8% | 129% (inactive) | 89% (inactive) | -0.11 | 0.87 (inactive) | -0.392 (inactive) | 4.5 | 0.122 (inactive) | -0.0105 (inactive) | -0.906 (inactive) | -0.52 |
| COc1cc(Nc2nccc(Nc3ccc4c(C)[nH]nc4c3)n2)cc(OC)c1OC | 142% | 247% (inactive) | 68% (inactive) | -1.93 | -0.535 (inactive) | 2.91 (inactive) | 2 | 0.0182 (inactive) | -0.01 (inactive) | -0.786 | 5.33 |
| CCS(=O)(=O)c1ccc(OC)c(Nc2ncc(-c3cccc(OC)c3)o2)c1 | 161% | 16.6% (inactive) | 78.5% (inactive) | -0.275 | 0.285 (inactive) | -0.544 (inactive) | 4.5 | 0.129 (inactive) | 0.002 (inactive) | 1.48 (inactive) | -0.42 |
| CS(=O)(=O)CCNCc1nc(-c2ccc3ncnc(Nc4ccc(F)c(Cl)c4)c3c2)cs1 | 103% | 148% (inactive) | 70.5% (inactive) | -1.57 | 0.63 (inactive) | 2.24 (inactive) | 6.5 | 0.211 (inactive) | 0.002 (inactive) | 0.0696 (inactive) | -0.331 |
